Experiment [1] in a line: yeast TOR pathway RPL19A-GFP modulators, primary screen, cell-based, S. cerevisiae, multiplex flow cytometry (AID 1862; in the data active means percent of DMSO control GFP below about 86%;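 further: lower values mimic rapamycin by blocking the RPL19A rise seen in DMSO cells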). As to conditions: S. cerevisiae RPL19A-GFP strain, flow cytometry fluorescence, 3 h; at 10 µM; stronger effect = lower value.
Experiment [2] in a line: modulators of MEP2-GFP levels in yeast, primary screen, S. cerevisiae, multiplex flow cytometry (AID 1867;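 active means GFP response, as percent of the DMSO control, above the screen-wide mean plus 3 SD, about 139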;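 further: median GFP channel fluorescence of barcode-gated MEP2-GFP cells measured by flow cytometry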). The settings on record: S. cerevisiae MEP2-GFP strain, 3 h, at 10 µM, stronger effect = higher value. (Flow cytometry measures light scatter and fluorescence of single cells or particles in a stream.)
Experiment [3] is described as follows: modulators of CIT2-GFP expression in yeast, primary screen, S. cerevisiae, GFP fusion, multiplex flow cytometry (AID 1870;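 active means percent response above a set limit, the screen-wide mean plus 3 SD, cut at about 130% in these data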;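 further: barcoded CIT2-GFP strain pooled with four other GFP strains with rapamycin as positive control; median GFP fluorescence per well over plate mean of DMSO wells so 100% = DMSO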). The settings on record: 3 h, at 10 µM, stronger effect = higher value.
Experiment [4] is described as follows: modulators of LAP4-GFP expression in yeast, primary screen, S. cerevisiae, multiplex flow cytometry (AID 1873;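 active means GFP signal, as percent of the solvent control, above the screen mean plus 3 SD, about 149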). As to conditions: 3 h, at 10 µM, stronger effect = higher value.
The nature of experiment [5]: modulators of AGP1-GFP expression in yeast TOR pathway, primary screen, cell-based, multiplex flow cytometry, S. cerevisiae (AID 1887;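 active means GFP signal above the screen-wide mean plus 3 SD, that is over about 124.5% of the solvent control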;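 further: AGP1-GFP fusion strain of S. cerevisiae within a five-strain barcoded multiplex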). The settings on record: 3 h, at 10 µM, stronger effect = higher value.
Experiment [6] is described as follows: inhibitors of CD8+ T cell-vesicle binding, pilot screen, LFA-1/ICAM-1 modulator project, MLPCN validation set, flow cytometry (AID 2523;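 active means response below a set limit, under 55% cells CD8-positive and vesicle-bound, and CD8 cells' 90th-percentile brightness under 279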;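 on vesicle binding response: mean PE anti-B7-1 fluorescence of CD8+ cells relative to row control; 100% = QL9-loaded vesicles with DMSO vehicle in the same plate row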). As to conditions: 2C mouse CD8+ T cells, at 7 µM, stronger effect = lower value; double positive events: measured here: CD8+/vesicle+ event percentage.
Experiment [7] deals with Integrin beta-1 (Homo sapiens) + Integrin alpha-4 (Homo sapiens) (UniProt P13612+P05556). Description: inhibition of HUTS-21 binding to VLA-4, pilot screen, VLA-4 allosteric modulator project, U937 cells, HUTS-21 mAb, flow cytometry, validation set (AID 2674;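 active means inhibition above 50%, about 3 SD of the validation set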;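 further: antibody binding induced by the VLA-4 ligand LDV present at three times its Kd; 0% = LDV ligand with antibody and no compound and 100% = antibody without LDV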). As to conditions: HUTS-21 LIBS mAb binding, at 6.7 µM, stronger effect = higher value.
Integrin beta-1 (Homo sapiens) + Integrin alpha-4 (Homo sapiens), sequence (P05556 whole entry, looked up): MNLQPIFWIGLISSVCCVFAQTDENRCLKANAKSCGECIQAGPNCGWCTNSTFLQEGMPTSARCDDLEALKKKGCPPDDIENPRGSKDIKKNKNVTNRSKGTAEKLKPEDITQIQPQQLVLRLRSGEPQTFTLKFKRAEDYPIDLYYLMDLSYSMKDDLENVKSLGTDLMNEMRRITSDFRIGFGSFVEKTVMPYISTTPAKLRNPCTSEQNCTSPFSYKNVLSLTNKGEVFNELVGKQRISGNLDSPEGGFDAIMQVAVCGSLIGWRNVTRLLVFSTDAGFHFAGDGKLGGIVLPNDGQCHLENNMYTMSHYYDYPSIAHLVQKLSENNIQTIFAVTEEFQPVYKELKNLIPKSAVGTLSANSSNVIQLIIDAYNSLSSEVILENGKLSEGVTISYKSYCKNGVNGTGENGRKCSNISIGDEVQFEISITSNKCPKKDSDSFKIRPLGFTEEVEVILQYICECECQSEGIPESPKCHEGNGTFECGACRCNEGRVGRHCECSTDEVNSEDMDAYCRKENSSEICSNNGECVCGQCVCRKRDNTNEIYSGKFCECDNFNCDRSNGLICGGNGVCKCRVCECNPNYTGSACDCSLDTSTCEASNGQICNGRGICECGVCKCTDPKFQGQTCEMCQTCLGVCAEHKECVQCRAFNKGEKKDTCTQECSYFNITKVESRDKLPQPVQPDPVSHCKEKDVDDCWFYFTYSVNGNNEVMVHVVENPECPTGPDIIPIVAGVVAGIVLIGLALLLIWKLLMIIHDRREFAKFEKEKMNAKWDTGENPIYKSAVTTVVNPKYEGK
Integrin beta-1 (Homo sapiens) + Integrin alpha-4 (Homo sapiens), sequence (P13612 whole entry, looked up): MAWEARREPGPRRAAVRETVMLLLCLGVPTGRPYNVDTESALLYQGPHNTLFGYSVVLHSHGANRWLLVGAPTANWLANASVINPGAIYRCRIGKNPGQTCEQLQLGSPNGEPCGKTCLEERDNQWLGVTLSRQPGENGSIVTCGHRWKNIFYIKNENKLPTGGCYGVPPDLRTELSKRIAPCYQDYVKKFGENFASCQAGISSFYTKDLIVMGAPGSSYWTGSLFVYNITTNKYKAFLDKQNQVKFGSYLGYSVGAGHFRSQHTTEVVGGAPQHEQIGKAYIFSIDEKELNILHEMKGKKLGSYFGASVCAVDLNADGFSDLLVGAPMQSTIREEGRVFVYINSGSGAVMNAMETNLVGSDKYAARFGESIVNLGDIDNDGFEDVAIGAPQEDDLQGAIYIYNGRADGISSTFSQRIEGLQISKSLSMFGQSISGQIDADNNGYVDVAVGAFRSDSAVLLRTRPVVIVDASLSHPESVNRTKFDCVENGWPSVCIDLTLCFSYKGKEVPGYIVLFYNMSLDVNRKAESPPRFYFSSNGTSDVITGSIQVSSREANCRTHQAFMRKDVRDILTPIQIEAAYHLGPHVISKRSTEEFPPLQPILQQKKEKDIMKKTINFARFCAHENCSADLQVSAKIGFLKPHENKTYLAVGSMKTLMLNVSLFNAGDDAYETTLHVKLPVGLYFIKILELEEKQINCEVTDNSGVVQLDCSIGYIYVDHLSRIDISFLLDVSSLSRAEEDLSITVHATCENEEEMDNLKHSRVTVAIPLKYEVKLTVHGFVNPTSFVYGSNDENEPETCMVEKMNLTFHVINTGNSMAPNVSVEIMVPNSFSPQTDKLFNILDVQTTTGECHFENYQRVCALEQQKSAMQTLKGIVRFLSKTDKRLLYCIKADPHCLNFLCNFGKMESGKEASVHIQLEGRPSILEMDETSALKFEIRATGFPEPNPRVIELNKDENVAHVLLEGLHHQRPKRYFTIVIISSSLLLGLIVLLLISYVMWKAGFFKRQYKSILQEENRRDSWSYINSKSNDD
The nature of experiment [8]: superoxide lowering in aged yeast cells, pilot screen, validation compound set (AID 2706;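 active means superoxide response below 65% of plate, a cut near 3 SD across the whole screen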;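 further: yeast exposed to compound for one week at 30 degrees C before staining; 100% = mean of all compound wells on the same plate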). As to conditions: S. cerevisiae aging, superoxide DHE fluorescence; at 10 µM; stronger effect = lower value.
Experiment [9] concerns the target Beta-adrenergic receptor kinase 1 (Homo sapiens) (UniProt P25098). Description: GRK2 binders displacing RNA aptamer, biochemical, validation, human GRK2, bead flow cytometry (AID 488806;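 active means aptamer binding inhibition above 30%, about 3 SD of noise from non-fluorescent compounds; inactive means inhibition at or below 30%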). The settings on record: bead-bound GRK2, FAM-aptamer displacement, at 10 µM, stronger effect = higher value.
Experiment [10] deals with Beta-2 adrenergic receptor (Homo sapiens) (UniProt P07550). As to the kind of experiment: beta2AR agonists driving receptor internalization, pilot screen, cell-based, FAP fluorogen, flow cytometry, validation set (AID 504459;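 active means percent response above 42, roughly 3 SD of non-fluorescent test compounds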;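 further: agonist-driven loss of surface beta2AR via internalization measured by FAP dye flow cytometry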). As to conditions: Am2.2-beta2AR cells, FAP surface receptor flow cytometry; at 10 µM; stronger effect = higher value.
Beta-2 adrenergic receptor (Homo sapiens), sequence (P07550 whole entry, looked up): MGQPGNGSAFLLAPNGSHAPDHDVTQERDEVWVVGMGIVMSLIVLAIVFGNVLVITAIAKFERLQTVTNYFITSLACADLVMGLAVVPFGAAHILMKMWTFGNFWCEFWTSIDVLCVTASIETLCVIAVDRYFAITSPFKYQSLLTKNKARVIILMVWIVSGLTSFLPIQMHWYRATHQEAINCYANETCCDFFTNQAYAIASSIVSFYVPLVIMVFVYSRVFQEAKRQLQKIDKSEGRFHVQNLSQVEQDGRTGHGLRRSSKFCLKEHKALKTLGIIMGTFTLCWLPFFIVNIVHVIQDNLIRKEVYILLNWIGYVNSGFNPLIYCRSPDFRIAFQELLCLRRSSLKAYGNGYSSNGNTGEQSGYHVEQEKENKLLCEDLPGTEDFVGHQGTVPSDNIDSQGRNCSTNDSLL
Experiment [11] deals with AP-2 complex subunit beta (Homo sapiens) (UniProt P63010). Description: inhibitors of arrestin peptide binding to AP2, pilot screen, biochemical, validation set, GST-AP2 beads, flow cytometry (AID 504541;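 active means inhibition above 54%, about 3 SD of non-fluorescent compounds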;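 further: AP2 carries R879A mutation and is captured from E. coli lysate; bead-bound FITC arrestin peptide fluorescence measuring arrestin peptide binding to AP2; 0% = DMSO wells and 100% = excess unlabeled arrestin peptide control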). As to conditions: FITC arrestin peptide, at 10 µM, stronger effect = higher value.
AP-2 complex subunit beta (Homo sapiens), sequence (P63010 whole entry, looked up, one chain of several): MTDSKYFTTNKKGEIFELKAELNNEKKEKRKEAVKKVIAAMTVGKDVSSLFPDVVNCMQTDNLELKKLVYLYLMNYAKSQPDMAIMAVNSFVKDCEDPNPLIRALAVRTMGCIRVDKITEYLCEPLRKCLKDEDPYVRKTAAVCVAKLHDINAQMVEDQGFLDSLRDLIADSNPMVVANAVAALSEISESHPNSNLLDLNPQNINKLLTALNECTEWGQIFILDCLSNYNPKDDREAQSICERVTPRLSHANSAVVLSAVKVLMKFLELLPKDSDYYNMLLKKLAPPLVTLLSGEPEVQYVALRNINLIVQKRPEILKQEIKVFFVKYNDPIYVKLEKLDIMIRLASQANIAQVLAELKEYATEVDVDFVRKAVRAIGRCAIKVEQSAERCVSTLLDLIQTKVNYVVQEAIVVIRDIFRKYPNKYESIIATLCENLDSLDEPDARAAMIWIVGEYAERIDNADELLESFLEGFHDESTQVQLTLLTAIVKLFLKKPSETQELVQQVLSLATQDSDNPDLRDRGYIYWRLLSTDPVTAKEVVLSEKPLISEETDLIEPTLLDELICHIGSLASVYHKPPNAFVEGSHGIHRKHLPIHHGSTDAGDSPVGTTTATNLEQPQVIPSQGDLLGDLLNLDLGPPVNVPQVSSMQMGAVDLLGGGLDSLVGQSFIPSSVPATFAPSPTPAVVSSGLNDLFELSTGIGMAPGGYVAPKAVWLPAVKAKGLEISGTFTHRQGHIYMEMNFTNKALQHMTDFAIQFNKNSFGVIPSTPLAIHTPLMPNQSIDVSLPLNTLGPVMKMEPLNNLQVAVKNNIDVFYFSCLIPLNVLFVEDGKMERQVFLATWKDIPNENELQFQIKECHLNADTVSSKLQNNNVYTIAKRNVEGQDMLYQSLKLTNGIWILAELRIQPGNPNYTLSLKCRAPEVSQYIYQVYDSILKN
Experiment [12] in a line: yeast V-ATPase proton transport modulators, S. cerevisiae, pHLuorin, HTS validation (AID 504600; in the data active means response above about 15%;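 further: plate controls were DMSO for no effect and reference compound for full effect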). The settings on record: S. cerevisiae pHLuorin cytosolic pH, at 10 µM, stronger effect = higher value.
Experiment [13] concerns anti-desmoglein-3 scFv antibody binding to human DSG3. As to the kind of experiment: inhibitors of anti-DSG3 scFv binding to DSG3, pilot screen, biochemical, validation compound set, bead-based, flow cytometry (AID 588368;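 active means binding below the plate cutoff, the plate median minus 3 SD, with a reading above zero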;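 further: signal is the median channel fluorescence of bead-bound GFP antibody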). As to conditions: Protein G beads, DSG3-Fc, scFv-GFP binding, at 10 µM, stronger effect = lower value.
Experiment [14] relates to Botulinum neurotoxin type F light chain protease (Clostridium botulinum). Description: Botulinum neurotoxin type F light chain protease inhibition, multiplex microsphere flow cytometry, validation set (AID 588459). As to conditions: multiplex microsphere protease substrate cleavage assay, at 10 µM, stronger effect = higher value.
Experiment [15] deals with Botulinum neurotoxin type A (Clostridium botulinum) (UniProt P0DPI0). Description: BoNT/A light chain protease inhibitors, biochemical, multiplex microsphere flow cytometry, validation set (AID 588460). As to conditions: at 10 µM, stronger effect = higher value.
The target of experiment [16] is Lethal factor (Bacillus anthracis) (UniProt P15917). As to the kind of experiment: Lethal factor protease inhibitors, Bacillus anthracis, multiplex microsphere cleavage assay, validation set (AID 588461). As to conditions: flow cytometry, at 10 µM, stronger effect = higher value.
Experiment [17] is described as follows: inhibitors of fungal efflux pumps CDR1, CDR2, MDR1, pilot screen, validation compound set, multiplex, phenotypic (AID 588506;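 active means efflux inhibition above 0.42, the validation set average plus 4 SD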;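 further: Nile Red retained in cells so higher fluorescence means more efflux inhibition; 0 = negative control wells and 1 = enniatin B 25 µM full block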). As to conditions: S. cerevisiae pump-expressing triplex, Nile Red efflux flow cytometry; at 10 µM; stronger effect = higher value.
The target of experiment [18] is ATP-binding cassette sub-family B member 6 (Homo sapiens) (UniProt Q9NP58). Description: ABCB6 transporter inhibitors, pilot screen, K562-ABCB6 cells, flow cytometry, validation set (AID 588550;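 active means inhibition above the screen-wide mean plus 3 SD, about 51%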;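 further: 0% = DMSO wells and 100% = benzethonium chloride 70 µM positive control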). As to conditions: K562-ABCB6 porphyrin accumulation, 1 h, at 10 µM, stronger effect = higher value.
ATP-binding cassette sub-family B member 6 (Homo sapiens), sequence (Q9NP58 whole entry, looked up): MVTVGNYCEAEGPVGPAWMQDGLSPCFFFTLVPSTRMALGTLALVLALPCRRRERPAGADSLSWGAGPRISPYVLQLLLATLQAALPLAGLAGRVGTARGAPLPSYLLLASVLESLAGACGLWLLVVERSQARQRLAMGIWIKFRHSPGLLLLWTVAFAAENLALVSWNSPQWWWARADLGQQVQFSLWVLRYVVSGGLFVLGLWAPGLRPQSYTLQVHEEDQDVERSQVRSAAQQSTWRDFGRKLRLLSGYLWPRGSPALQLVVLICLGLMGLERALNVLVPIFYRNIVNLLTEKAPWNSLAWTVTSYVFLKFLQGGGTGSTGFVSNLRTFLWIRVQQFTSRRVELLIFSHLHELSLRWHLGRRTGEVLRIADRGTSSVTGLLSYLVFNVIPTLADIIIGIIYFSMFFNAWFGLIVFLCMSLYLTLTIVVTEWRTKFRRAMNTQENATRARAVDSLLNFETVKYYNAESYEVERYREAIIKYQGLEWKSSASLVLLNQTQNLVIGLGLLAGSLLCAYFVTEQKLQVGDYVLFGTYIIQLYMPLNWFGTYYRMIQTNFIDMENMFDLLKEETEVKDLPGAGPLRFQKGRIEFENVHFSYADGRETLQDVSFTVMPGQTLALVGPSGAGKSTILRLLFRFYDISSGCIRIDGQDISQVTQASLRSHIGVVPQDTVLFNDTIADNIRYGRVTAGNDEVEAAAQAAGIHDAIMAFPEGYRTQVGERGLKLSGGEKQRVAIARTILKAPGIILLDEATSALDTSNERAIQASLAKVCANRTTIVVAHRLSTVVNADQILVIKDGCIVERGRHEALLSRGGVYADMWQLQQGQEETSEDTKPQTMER
The nature of experiment [19]: promoters of myeloid differentiation in arrested cells, primary screen, cell-based, GFP/MAC1 double positive, flow cytometry, validation set (AID 588685;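 active means differentiation response of at least 50%, scaled between solvent and reference control, from cells with both markers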;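 further: compound exposure lasts four days before antibody staining and flow analysis; 0% = DMSO wells and 100% = 5 µM fulvestrant positive control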). As to conditions: ER-HoxA9 marrow cells, stronger effect = higher value.

As usually defined, the inhibition is the drop in the measured response relative to a control, in per cent.

Records with an inconclusive call do not appear. Calls of active or inactive are those of the source. Unless noted, how the calls were made is not given here.

Beta-adrenergic receptor kinase 1 (Homo sapiens), sequence (P25098 whole entry, looked up): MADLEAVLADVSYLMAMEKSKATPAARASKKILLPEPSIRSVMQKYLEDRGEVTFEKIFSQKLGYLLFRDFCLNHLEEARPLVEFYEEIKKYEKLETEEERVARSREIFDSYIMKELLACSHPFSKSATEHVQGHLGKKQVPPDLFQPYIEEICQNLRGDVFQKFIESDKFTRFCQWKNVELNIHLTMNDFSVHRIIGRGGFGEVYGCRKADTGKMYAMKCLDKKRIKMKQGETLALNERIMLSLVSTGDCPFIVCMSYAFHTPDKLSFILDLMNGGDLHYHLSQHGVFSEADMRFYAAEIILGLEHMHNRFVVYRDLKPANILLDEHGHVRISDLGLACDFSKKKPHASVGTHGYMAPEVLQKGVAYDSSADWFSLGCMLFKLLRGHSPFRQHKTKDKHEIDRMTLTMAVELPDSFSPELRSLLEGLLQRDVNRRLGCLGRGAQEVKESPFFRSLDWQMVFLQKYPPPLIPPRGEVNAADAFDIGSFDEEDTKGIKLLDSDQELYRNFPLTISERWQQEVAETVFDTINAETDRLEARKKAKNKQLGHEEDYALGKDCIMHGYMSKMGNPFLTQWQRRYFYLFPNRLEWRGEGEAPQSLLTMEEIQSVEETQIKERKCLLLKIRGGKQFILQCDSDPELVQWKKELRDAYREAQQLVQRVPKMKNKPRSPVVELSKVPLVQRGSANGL

Regarding `C[C@H]1OC[C@@H](C[N+](C)(C)C)O1`, in experiment [1], the percent of DMSO control GFP is 100% (inactive). Also, the GFP response vs DMSO in [2] is 98.7% (inactive); in experiment [4], 92.6% (inactive). The percent response of DMSO control in [3] was 101% (inactive). Besides, the GFP response, % of DMSO in experiment [5] is 96.2% (inactive). The double positive events in experiment [6] turned out to be 62.3%. In addition, the vesicle binding response in [6] was 144% (inactive). The inhibition in [7] was -6.45% (inactive); in experiment [11] it was 5.6% (inactive); in [14] it was 0.4% (inactive); in experiment [15] it was 0.4% (inactive); in [16], 4.6% (inactive); in experiment [18], -2% (inactive). Further, the superoxide response (% of plate) in experiment [8] is 95.3% (inactive). For the same compound, in experiment [9], the aptamer binding inhibition was 3% (inactive). The response was 2.48% (inactive) in experiment [10] and 4.51% (inactive) in experiment [12]. For the same compound, the binding (% of control) in experiment [13] is 102% (inactive). Moreover, the efflux inhibition (fraction of control) in experiment [17] is -0.16 (inactive). The differentiation response in [19] was -10.4% (inactive).
Consider `COc1ccc(NC2=NCC(C)S2)cc1` (stereo not given), for which the percent of DMSO control GFP in experiment [1] was 103% (inactive). Besides, the GFP response vs DMSO was 101% (inactive) in [2] and 89.3% (inactive) in experiment [4]. Moreover, the percent response of DMSO control in experiment [3] was 109% (inactive). The GFP response, % of DMSO in experiment [5] is 96% (inactive). The double positive events in [6] amounted to 69.5%. Further, the vesicle binding response in experiment [6] was 150% (inactive). The inhibition in experiment [7] was 11% (inactive); in [11] it was 5.98% (inactive); in [14], -2.8% (inactive); in experiment [15] it was 0.2% (inactive); in experiment [16] it was -2.7% (inactive); in experiment [18] it was 0% (inactive). In addition, the superoxide response (% of plate) in [8] was 101% (inactive). Also, in experiment [9], the aptamer binding inhibition was 2% (inactive). Further, the response is 5.38% (inactive) in [10] and 4.39% (inactive) in [12]. For the same compound, the binding (% of control) in [13] is 100% (inactive). In addition, the efflux inhibition (fraction of control) in experiment [17] is 0.195 (inactive). The differentiation response in experiment [19] was -3.11% (inactive).
In the case of `CC12CN3CC(C)(CN(C1)C3c1cccs1)C2=O` (stereo not given), the percent of DMSO control GFP in [1] was 101% (inactive). Further, the GFP response vs DMSO in [2] was 99.3% (inactive); in experiment [4] it was 97.3% (inactive). Further, the percent response of DMSO control in experiment [3] was 109% (inactive). Besides, the GFP response, % of DMSO in experiment [5] was 107% (inactive). The compound further yielded a double positive events in experiment [6] of 63%. The vesicle binding response in experiment [6] was 181% (inactive). Further, the inhibition is -9.79% (inactive) in experiment [7]; -2.92% (inactive) in [11]; -2.3% (inactive) in experiment [14]; -0.1% (inactive) in experiment [15]; -4.2% (inactive) in experiment [16]; 6% (inactive) in experiment [18]. Also, the superoxide response (% of plate) in [8] is 102% (inactive). In [9], the aptamer binding inhibition is 4% (inactive). Also, the response in experiment [10] was -0.2% (inactive); in experiment [12], -1.09% (inactive). Besides, in [13], the binding (% of control) is 99.3% (inactive). Moreover, the efflux inhibition (fraction of control) in experiment [17] is 0.05 (inactive). Besides, in experiment [19], the differentiation response was -7.57% (inactive).
Turning to `CCn1ccnc1CN1CCCC(C(=O)c2cc(F)ccc2OC)C1` (stereo not given), the percent of DMSO control GFP in [1] was 100% (inactive). In addition, the values for the GFP response vs DMSO in [2] and in [4] were 93% (inactive) and 99.9% (inactive), respectively. Also, the percent response of DMSO control in [3] is 96.7% (inactive). Moreover, the GFP response, % of DMSO in experiment [5] was 102% (inactive). Besides, in [6], the double positive events turned out to be 61.5%. Also, the vesicle binding response in [6] is 125% (inactive). In addition, the inhibition in experiment [7] is -3.16% (inactive); in [11], 18.6% (inactive); in experiment [14], 0.8% (inactive); in experiment [15], -1.2% (inactive); in experiment [16], -1.6% (inactive); in [18], 3% (inactive). Further, in [8], the superoxide response (% of plate) was 96.9% (inactive). The aptamer binding inhibition in [9] is 2% (inactive). Also, the response is -6.87% (inactive) in [10] and 1.54% (inactive) in [12]. The binding (% of control) in experiment [13] was 98.4% (inactive). Besides, in experiment [17], the efflux inhibition (fraction of control) was -0.21 (inactive). Further, in experiment [19], the differentiation response is -8.8% (inactive).

These data come from PubChem BioAssay.
